# Compound activity deposited in PubChem by National Center for Advancing Translational Sciences (NCATS).
# Shown are actives, neighbours in structure and some others; about 8.7% of the full set was active somewhere.
# ALOX12 inh – Primary qHTS assay for inhibitors of human arachidonate 12S-lipoxygenase (ALOX12): Round 2 | Polyunsaturated fatty acid lipoxygenase ALOX12 (Homo sapiens), P18054 | purified 12hLO, xylenol orange hydroperoxide absorbance | Potency, µM (series often up to 108 µM), for the others: at the top dose activity change, negative = inhibition, most hits filed as inhibitors | 580,000 tested, 1.1% active; further: on the % scale 0 is the no-effect control and ±100 the full control effect
#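 Purified human 12hLO (150 nM final) in 25 mM Hepes, 0.01% Triton X-100, pH 7.0 was preincubated 15 min at room temperature with compound. Then 40 uM arachidonic acid was added, 30 min. Hydroperoxide was read by Fe-XO absorbance ratio 573/405 nm.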
# BAZ2B block – qHTS Assay for Inhibitors of BAZ2B | AlphaScreen BAZ2B-H3K14Ac peptide displacement | Potency, µM (highest dose often 114 µM), without a hit: at the top dose activity change, negative = inhibition, usual class: inhibitors | 360,000 tested, 4.4% active | AID 504333, 2011; further: on the % scale 0 is the no-effect control and ±100 the full control effect; nearly all actives have a fitted effect of over 60% in size
#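 AlphaScreen luminescence quantifies BAZ2B engagement of H3K14Ac peptide; the protein and biotinylated peptide are both at 50 nM final, buffer PBS pH 7.4 with 0.01% Tween-20, all steps at room temperature.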
# HP1b chromo inh – HTS for Inhibitors of HP1-beta Chromodomain Interactions with Methylated Histone Tails. AlphaScreen HP1-beta / biotin-H3K9me3 peptide binding. Potency, µM (series often up to 114 µM), for the others: at the highest dose activity change, negative = inhibition, most hits filed as inhibitors. 390,000 tested, 0.56% active; further: nearly all actives have a fitted effect of over 70% in size
# Target sequence (P83916 whole entry, looked up): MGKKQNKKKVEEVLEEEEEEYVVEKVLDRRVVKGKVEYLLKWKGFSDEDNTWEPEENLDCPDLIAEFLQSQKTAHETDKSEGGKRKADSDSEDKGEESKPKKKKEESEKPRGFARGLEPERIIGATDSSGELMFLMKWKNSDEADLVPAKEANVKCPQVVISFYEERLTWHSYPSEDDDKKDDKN
#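 Compound inhibition of the preformed complex between 50 nM HP1-beta and 50 nM biotinylated H3K9me3 peptide was read by AlphaScreen. Buffer was PBS pH 7.4 with 0.01% Tween-20. Incubations ran 30 min at room temperature, with 10 ug/mL donor/acceptor beads.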
# G9a block – qHTS Assay for Inhibitors of Histone Lysine Methyltransferase G9a. Histone-lysine N-methyltransferase EHMT2 (Homo sapiens), Q96KQ7. G9a H3K9 monomethylation, AlphaScreen, 2 h. Potency, µM (highest dose often 102 µM), without a hit: at the highest dose activity, negative = inhibition, hits mostly inhibitors. 350,000 tested, 8.8% active; further: on the % scale 0 is the no-effect control and ±100 the full control effect; nearly all actives have a fitted effect of over 75% in size
# Target sequence (Q96KQ7 913-1193 limits assumed): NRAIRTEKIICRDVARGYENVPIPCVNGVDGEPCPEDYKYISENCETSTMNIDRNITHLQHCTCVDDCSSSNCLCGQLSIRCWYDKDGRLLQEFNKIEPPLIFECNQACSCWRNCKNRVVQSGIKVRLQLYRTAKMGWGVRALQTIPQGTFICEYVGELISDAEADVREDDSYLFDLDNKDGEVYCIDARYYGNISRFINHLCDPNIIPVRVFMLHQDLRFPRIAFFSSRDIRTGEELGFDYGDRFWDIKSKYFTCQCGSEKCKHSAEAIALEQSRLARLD
#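 Quantitative HTS format: methyltransferase activity on a biotin-tagged H3K9 peptide is measured by AlphaScreen, using a rabbit anti-monomethyl-H3K9 antibody with streptavidin donor and anti-IgG acceptor beads. Final levels are 20 nM enzyme, 500 nM peptide, 20 uM SAM; 2 h RT.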
# JMJD2A Tudor inh – qHTS Assay for Inhibitors of JMJD2A-Tudor Domain; Potency, µM (doses to about 114 µM), for inactives: at the highest dose activity change, negative = inhibition, actives largely listed as inhibitors; AID 504339, 2011; 390,000 tested, 4.4% active; AlphaScreen JMJD2A-Tudor / H3K4me3 peptide binding; Lysine-specific demethylase 4A (Homo sapiens), O75164; further: on the % scale 0 is the no-effect control and ±100 the full control effect; nearly all actives have a fitted effect of over 50% in size
# Sfp PPTase inh – qHTS Assay for Inhibitors of Bacillus subtilis Sfp phosphopantetheinyl transferase (PPTase). 4'-phosphopantetheinyl transferase ffp (Bacillus subtilis), Q9F4F7. AID 1490, 2009. 310,000 tested, 3.5% active. Potency, µM, without a hit: largest response in the series, negative = inhibition, usual class: inhibitors. Biochemical Sfp PPTase activity, qHTS;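 further: the enzyme is Sfp with the accession as filed and its product quenches rhodamine fluorescence; 0% = enzyme reaction without inhibitor and -100% = no enzyme wells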
#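 Step 1, compound plus 15 nM Sfp-PPTase, 15 min, room temperature. Step 2, add rhodamine-CoA (5 uM) and BHQ-2-YbbR (12.5 uM). Step 3, read 525/598 nm fluorescence at 0 and 30 min.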
# * hit, by the source's call; ? = inconclusive; . = no result shown; [ ] = remark or other dose. The call rests on the fitted dose curve; in most records, active means well fitted curve in the direction sought with a large enough effect; inconclusive means small, poorly fitted or top-dose-only effect, or another doubt; inactive means no such curve, though single readings can be large; an effect the other way counts as inactive or inconclusive. Potency means the concentration at half of the fitted maximal effect.
SMILES,ALOX12 inh,BAZ2B block,HP1b chromo inh,G9a block,JMJD2A Tudor inh,Sfp PPTase inh
O=C(CCl)N1c2ccccc2Sc2c1ccc1ccccc21,35µM*,.,28%,.,-13%,.
COc1ccc(-c2cc(N3CCCC(NC(=O)c4ccoc4)C3)n[nH]2)cc1 (stereo unspecified),41%,.,.,.,.,.
COc1cccc(/C(O)=C2\C(=O)C(=O)N(c3ccccn3)C2c2cccc(OC)c2OC)c1 (stereo unspecified),?,-34%,22%,6%[12.7 µM],-24%,-5%
Cc1ccc(N=Cc2ccc(N(C)C)cc2)cc1,-21%,-6%,6%,-35%,-14%,-2%
COc1cccc(CNC(=O)C(C)OC(C)=O)c1 (stereo unspecified),-1%,.,.,.,.,.
COc1ccc(C[C@H](N)C(=O)N[C@H]2[C@@H](O)[C@H](n3cnc4c(N(C)C)ncnc43)O[C@@H]2CO)cc1,-8%,-6%,-3%,?,79µM*,.
Cc1cccc(C(=O)NN2S(=O)(=O)c3ccccc3S2(=O)=O)c1,0%,.,91%,7.1µM*,-2%,50µM*
COc1ccc(S(=O)(=O)NCc2ccccn2)cc1NC(=O)c1ccccc1C,?,?,11%,-35%,1µM*,.
COCCCn1cnc2cccnc21,1%[176 µM],.,.,.,.,.
N#C/C(=C\c1ccc(O)c(O)c1)C(=O)NCCCCc1ccccc1,?,.,.,.,.,79µM*
CCN(CC)CCNC(=O)c1ccc(NC(=O)Cc2cccc(C(F)(F)F)c2)cc1,45µM*,.,.,.,.,.
O=C(Cn1nc(-c2cccs2)c2ccccc2c1=O)Nc1ccccc1,-1%,.,.,.,.,.
C=CCn1c(C)c(/C=C/c2cc[n+](C)cc2)c2ccccc21,-34%,3%,24%,45µM*,-8%,-3%
COc1ccc(NC(=O)CCN2CCN(Cc3ccccc3)CC2)c(OC)c1,-4%,-7%,22%,17%[0.501 µM],-2%,6%
O=C(CSc1nc2ncc(Cl)cc2[nH]1)c1ccc2c(c1)OCO2,?,-21%,22%,?,-17%,10%
Cc1ccnc(Sc2ccc([N+](=O)[O-])cn2)n1,1%,-21%,25%,0%,-17%,-1%
Cc1ccccc1NC(=O)CCN1CCN(C)CC1,-7%,5%,27%,18%[59 µM],-6%,14%
Cc1cccc2c1nc1n2[C@@H](CNC(=O)c2ccncc2)COC1,62%[176 µM],.,.,.,.,.
Cc1cccc(NCc2nnc(-c3ccccc3)o2)c1C,1%,-7%,-13%,5%,79µM*,12%
Cc1nnc(N/N=C/c2ccco2)n1N,?,-5%,10%,24%,25µM*,-15%
COc1cccc(/C=N/NC(=O)c2c(C)nc3ccc(Cl)cn23)c1O,-10%,8.9µM*,23%,-10%,56µM*,31%
CCCC(C(=O)NCc1ccccn1)c1ccccc1 (stereo unspecified),20%,.,.,.,.,.
CCCCNC(=O)c1ccc2c(c1)N(Cc1ccc(F)cc1)C(=O)c1ccccc1S2=O (stereo unspecified),?,-4%,16%,-14%[59 µM],-14%,.
Nn1c(SCC(=O)NCc2ccc(Cl)cc2)nnc1-c1ccco1,-9%,.,.,.,.,.
Cn1cnc2nc[nH]c2c1=S,-26%,.,12%,.,3.5µM*,.
Cc1nn(C(=O)CCCn2cc([N+](=O)[O-])cn2)c(C)c1Cl,0%,6%,2%,-32%,20µM*,6%
O=C1NC2(CCN(Cc3ccccc3C(F)(F)F)CC2)Oc2ccccc21,5%,.,.,.,.,.
COc1cccc(/C=N/NC(=O)C(=O)NCc2cccnc2)c1O,-10%,20µM*,31%,32%[59 µM],?,23%
COCCN1CN=C(Nc2nc(C)c3cccc(OC)c3n2)NC1,-1%,.,.,.,.,.
